Hits are enriched below; roughly 1.9% of the tested compounds scored in any of these assays.
APP transl inh = APP translation inhibition; SH-SY5Y APP 5'UTR-luciferase reporter, luminescence; AID 1285; 0.82% of 190,000 active; inhibition, % at 2 µM;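 active = inhibition above a set limit, derived from the sample mean plus 3 SD, cut at about 45% in these data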
KLF5 inhibitor = kruppel-like factor 5 inhibition; inhibition, % at 5 µM; 0.23% of 290,000 active; AID 1700; DLD-1 KLF5 promoter-luciferase reporter, luminescence;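 active = inhibition above a per-plate limit of that plate's mean compound inhibition plus 3 SD, cut at about 60% in these data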;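 also: 0% = DMSO wells and 100% = LY294002 at 200 µM; higher means less KLF5 promoter-driven luciferase light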
Ba/F3 V617F tox = reduce viability of Ba/F3 cells dependent on JAK2V617F. Ba/F3 EpoR-JAK2V617F viability, ATP luminescence. inhibition, % at 5.6 µM. 1.1% of 220,000 active. AID 1446;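 active = inhibition above the campaign mean plus 3 SD over all tested compounds, cut at about 24% in these data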;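 also: cytokine-independent growth of Ba/F3 cells driven by EpoR plus mutant JAK2; 0% = DMSO-treated cells and 100% = JAK inhibitor I control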
IEC-6 cytotox = kills IEC-6 intestinal cells in KLF5 counter-screen. AID 1825. 0.78% of 290,000 active. inhibition, % at 5 µM. IEC-6 cytotoxicity, luminescence viability; in the data active = inhibition above about 22%;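 also: 0% = plate median of test compound wells and 100% = cytotoxic reference compound wells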
BaF3 parental = counter-screen for JAK2V617F inhibitors: parental Ba/F3 viability inhibitors. CellTiter-Glo ATP luminescence. inhibition, % at 5.6 µM. 1.1% of 220,000 active. AID 1486;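 active = inhibition above a per-campaign cutoff, the mean inhibition of all tested compounds plus 3 SD, cut at about 27% in these data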;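 also: 0% = DMSO wells and 100% = JAK Inhibitor I control wells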
An asterisk follows results filed as active; . = no result given.

SMILES	APP transl inh	KLF5 inhibitor	Ba/F3 V617F tox	IEC-6 cytotox	BaF3 parental
CC(=O)Nc1ccc(SCC(=O)c2cc(C)n(-c3ccccc3)c2C)cc1	-98.6	13.9	-2.4	-9.0	6.1
Cc1csc2c(=O)[nH]cnc12	-8.9	-27.9	-1.3	-2.0	1.7
Cc1ccc(OCC(=O)Nc2ccc([N+](=O)[O-])cc2)cc1	1.8	1.1	-5.8	-7.9	0.5
O=C(O)CCC(=O)Nc1ccc(C(=O)OC2CCCCC2)cc1	17.4	-19.1	2.2	4.2	5.4
Cc1cc(=O)[nH]c(/N=C(\N)Nc2ccc(SC(F)F)cc2)n1	9.8	-0.1	1.9	0.4	1.7
C#CC[N+](CC)(CC)CC#Cc1ccccc1	.	7.0	59.1*	0.7	62.2*
COc1cc2c(cc1OC)C(c1ccc(N(C)C)cc1)NCC2 (stereo unspecified)	.	-28.1	.	1.9	.
Cc1cc(C(=O)N/N=C/c2cc(N=Nc3ccccc3)ccc2O)n[nH]1	49.5*	18.4	5.2	-0.4	10.1
O=C(COc1ccccc1-c1ccccc1)N/N=C/c1ccc2ccccc2c1	96.3*	-11.3	-1.2	-1.6	4.1
COc1cccc(C2CC(=O)Nc3cc4c(cc32)OCCO4)c1OC(C)C (stereo unspecified)	-7.9	5.7	-0.6	6.2	0.9
Cc1nc(C(=O)NNC(=O)c2ccc(Cl)cc2)c(C(F)(F)F)o1	.	1.5	-3.8	8.3	31.0*
CCCCNS(=O)(=O)c1ccc(S(=O)(=O)NCc2ccncc2)cc1	4.3	-34.2	33.5*	1.6	38.9*
N#CC(C#N)=C1C=CC=CN1/C(=C\c1ccco1)C(=O)c1ccc(Br)cc1	92.8*	-6.1	-3.1	4.0	1.5
O=c1[nH][nH]cc1C=Nc1ccc(Cl)cc1Cl	63.9*	-3.1	3.9	0.2	4.6
O=C(NCc1ccccn1)c1cc(-c2ccc(-c3ccccc3)cc2)nc2ccccc12	-107.0	-74.7	33.9*	14.0	36.3*
CCCCCNC(=O)Cn1c(=O)c2c(ncn2CC(C)C)n(Cc2ccccc2)c1=O	.	-19.0	.	-4.4	.
S=C1SCN(Cc2cccnc2)CN1Cc1cccnc1	.	-1.1	85.5*	-0.2	51.4*
O=[N+]([O-])c1ccccc1C1Nc2cccc3cccc(c23)N1	14.2	9.9	79.0*	11.4	100.1*
Cc1ccc(NC(=O)C2(c3ccc([N+](=O)[O-])cc3)CCCC2)cc1	-0.5	-4.0	2.4	-0.6	49.7*
CC1=[N+](C)N(c2ccccc2)C(=O)C1N=Cc1c(Cl)cccc1Cl (stereo unspecified)	1.6	-1.3	-0.9	-3.1	7.4
CCN1C(=O)c2cccc3c(Cl)ccc(c23)C1=O	-11.0	-2.8	2.9	2.9	7.4
O=[N+]([O-])c1ccc(COc2ccc(Br)cc2CN2CCOCC2)cc1	-9.7	-8.6	2.0	1.3	90.0*
Cc1ccc2oc(=O)c(/C=C(\O)C(C)(C)C)nc2c1	-4.4	-16.8	-1.5	0.5	2.4
Cc1cc(N2CCCC2=O)cc(C)c1S(=O)(=O)NCCOc1ccc(C(C)(C)C)cc1	-7.8	-37.6	21.6	-2.4	36.5*
COc1cccc(/C=N/NC(=O)CNC(=O)c2ccc3c(c2)OCCO3)c1O	4.9	-0.5	-2.3	-5.1	5.6
SMILES	APP transl inh	KLF5 inhibitor	Ba/F3 V617F tox	IEC-6 cytotox	BaF3 parental
N/C(=N\c1nc2ccccc2o1)NC(=O)c1ccccc1Br	.	-37.6	-1.8	6.3	0.5
Cc1cccc(-n2ncc3c2CCCC3NC(=O)c2ccc[n+]([O-])c2)c1C (stereo unspecified)	.	-28.6	.	-5.9	.
CC(C)CNC(=O)c1coc(=O)c(Br)c1	46.6*	15.9	-1.4	5.2	0.4
O=C(Nc1ccccc1F)c1ccc(CNS(=O)(=O)c2cccc(C(F)(F)F)c2)cc1	1.7	2.9	-0.6	-0.7	1.4
Cn1c(=O)cc(Cl)[nH]c1=O	9.5	-2.7	3.8	2.8	2.3
O=[N+]([O-])c1nn(-c2ccc3c(c2)OCCO3)n(O)c1=Nc1ccc(Cl)cc1	14.2	21.1	-4.3	-10.7	3.2
COc1ccc2ccccc2c1C(O)c1nccn1C (stereo unspecified)	-5.4	8.2	59.4*	6.5	38.0*
Cc1ccc(C(=O)Nc2nc(C)c(C(=O)Nc3ccc4c(c3)CCC4)s2)cc1	66.1*	-48.0	3.3	16.0	9.1
Cc1nc2ccccc2cc1OCc1ccccc1	-5.3	11.0	0.3	1.4	7.8
Cc1cc(C)nc(NS(=O)(=O)c2ccc(NC(=O)c3ccc(O)cc3O)cc2)n1	.	-30.5	.	-9.9	.
CCc1n(CC(O)COCC2CC=CCC2)c2ccccc2[n+]1C (stereo unspecified)	-2.5	-27.3	25.6*	-0.5	35.0*
NC(N)=NC(N)=Nc1ccc(SC(F)(F)F)cc1	15.9	12.1	75.1*	34.6*	67.1*
COc1cccc(/C=N/NC(=O)NC2CCCCC2)c1O	.	-50.7	4.9	3.0	-1.1
C/C(=N\NS(=O)(=O)c1ccccc1)c1cc(Cl)cc(Cl)c1O	-7.0	-20.1	-2.1	-3.9	-2.2
CN(Cc1ccccc1)C(=O)c1ccc(NC(=O)C2=CSCCO2)cc1	.	-56.9	.	-0.7	.
Cc1nc2ccccn2c1-c1csc(NCc2ccco2)n1	-6.4	-14.6	-1.1	0.3	1.2
COC(=O)C1(C)CN(S(=O)(=O)c2ccc(C)cc2)c2cc(OC)ccc2C1=O (stereo unspecified)	-7.0	-8.7	2.0	6.6	3.4
C[N+]1(CCCOC(=O)C2(c3ccccc3)CCCC2)CCOCC1	-5.2	17.7	5.8	0.5	58.0*
CC(=O)c1ccc(N2CCN(C(=S)Nc3cccc(F)c3)CC2)cc1	-8.0	-15.7	41.4*	-2.6	30.3*
Cc1cc2nc(/N=C(\N)NC(=O)C(C)C)nc(C)c2cc1C	.	-7.0	11.6	9.4	29.5*
CC1CCN(c2nc3ccc(C(=O)NCCCN4CCCCC4)cc3s2)CC1	.	-42.1	.	14.9	.
Cc1ccc(C(C)C)c(OCC(=O)NN=C(CCl)CCl)c1	.	-10.1	3.1	-4.1	-4.5
Cc1cccc(N(C)Cc2nnc(-c3cccc(Br)c3)o2)c1	.	-4.5	.	0.2	.
CCCc1n(CC)c2ccccc2[n+]1CC(O)COC1CCCCC1 (stereo unspecified)	4.1	20.8	32.9*	2.1	49.9*
c1ccc(-c2csc3ncnc(NCC4COc5ccccc5O4)c23)cc1 (stereo unspecified)	18.7	2.8	71.5*	9.7	70.9*
SMILES	APP transl inh	KLF5 inhibitor	Ba/F3 V617F tox	IEC-6 cytotox	BaF3 parental
Cc1sc2ncnc(N3CCC(C)CC3)c2c1C	-6.5	-0.4	-1.0	1.7	4.0
CCn1c(C)[n+](CC(O)COCC2CC=CCC2)c2ccccc21 (stereo unspecified)	4.2	-15.6	26.6*	-3.4	40.6*
O=C(NC(=S)NC1CCCCCCCCCCC1)c1cccnc1	1.6	-9.3	-2.3	-4.1	65.2*
C/C(CC(C)(C)C1CCCCC1)=N\NC(N)=S	-3.1	19.5	79.8*	8.5	73.2*
C#CC[N+](C)(C)CC#Cc1ccc(C)cc1	-4.2	12.4	41.4*	-4.2	37.3*
FC(F)Oc1ccc(-n2cc(-c3ccccc3)[n+]3c2CCCCC3)cc1	.	-9.5	65.4*	-1.9	63.4*
